Many of the other results were omitted from the sample, so hits are more common in it than they were.
LmPK inh: blocks Leishmania mexicana pyruvate kinase activity; purified LmPK, Kinase-Glo ATP luminescence, 1 h; Potency, µM (doses to about 57.5 µM), for inactives: at the highest dose activity change, negative = inhibition, usual class: inhibitors; hit rate 0.37% among 290,000; AID 1721; Q27686; further: potency means the concentration at half of the fitted maximal effect; on the % scale 0 is the no-effect control and ±100 the full control effect
Target sequence (Q27686 whole entry, looked up): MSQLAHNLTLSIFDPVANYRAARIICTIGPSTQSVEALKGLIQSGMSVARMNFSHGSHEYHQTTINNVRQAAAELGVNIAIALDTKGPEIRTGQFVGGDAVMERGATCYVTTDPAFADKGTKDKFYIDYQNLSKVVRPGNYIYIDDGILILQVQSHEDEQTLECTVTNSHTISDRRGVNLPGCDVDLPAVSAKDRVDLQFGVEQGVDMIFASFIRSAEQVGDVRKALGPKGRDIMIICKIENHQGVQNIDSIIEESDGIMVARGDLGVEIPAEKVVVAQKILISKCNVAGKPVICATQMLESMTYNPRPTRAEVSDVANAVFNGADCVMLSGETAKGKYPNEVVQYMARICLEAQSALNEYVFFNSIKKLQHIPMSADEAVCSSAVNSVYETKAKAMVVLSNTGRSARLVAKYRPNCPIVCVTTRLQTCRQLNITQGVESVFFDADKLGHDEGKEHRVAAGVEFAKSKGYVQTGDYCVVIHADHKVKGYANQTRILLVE
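0.1 nM LmPK, 0.5 mM PEP, 0.1 mM ADP; 50 mM imidazole pH 7.2, 7 mM MgCl2, 50 mM KCl; 1 h RT. Kinase-Glo luminescence readout, normalized to no-enzyme (full inhibition) and uninhibited wells.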
CHX counter: affects cycloheximide protein synthesis inhibition readout, counter-screen; hit rate 12% among 300,000; max response, %; cell reporter, cycloheximide protein synthesis inhibition counterscreen; in the data active means max response mostly above about 13%, no sharp cut-off; inactive means mostly below about 14%; further: read at 38.3 µM for the half of the compounds with a filed dose; 0% is about no effect
Shiga toxin inh: Shiga toxin inhibition | Vero cells, Shiga toxin protein synthesis inhibition reporter | AID 2315 | inhibition, % at 38.7 µM | hit rate 9.2% among 290,000; in the data active means inhibition mostly above about 28%, no sharp cut-off; inactive means mostly below about 43%; further: 0% is about no effect
TbPYK inhibitor: inhibitors of Trypanosoma brucei pyruvate kinase; Q57TT1; TbPYK enzyme, Kinase-Glo Plus ATP luminescence, 45 min; Potency, µM (titrated, usually from 76.8 µM), for the others: at the highest dose activity, negative = inhibition, hits mostly inhibitors; hit rate 0.12% among 410,000; further: potency means the concentration at half of the fitted maximal effect; on the % scale 0 is the no-effect control and ±100 the full control effect; nearly all actives have a fitted effect of over 50% in size
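Assay buffer: 50 mM TEA pH 7.2, 100 mM KCl, 10 mM MgCl2, 0.05% BSA, 0.01% Tween-20. Pyruvate kinase from T. brucei plus substrate met compound, then ADP (130 uM final). Luminescence was read post 45 min RT.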
RE007 growth inh: less growth of the S. pombe RE007 Vpr strain | S. pombe RE007 Vpr strain, BacTiter-Glo ATP luminescence, 24 h | Potency, µM (titrated, usually from 92.2 µM), inactives show top-dose activity change, negative = less growth, most hits filed as inhibitors | hit rate 0.21% among 360,000; active means well fitted falling curve with a large enough effect; inconclusive means small, poorly fitted or top-dose-only effect; inactive means no such curve, though single readings can be large or run the other way; further: potency means the concentration at half of the fitted maximal effect; on the % scale 0 is the no-effect control and ±100 the full control effect; nearly all actives have a fitted effect of over 50% in size
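Fission yeast strain RE007, carrying one chromosomally integrated HIV-1 vpr copy, was seeded at OD 0.01 in PMG+AL medium with 23 nL pinned compound. After 24 h at 30 °C and 99% humidity, viability was read by BacTiter-Glo luminescence.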
Giardia FBPA inh: blocks Giardia fructose-bisphosphate aldolase activity; purified Giardia FBPA; Potency, µM (doses to about 59.6 µM), without a hit: at the highest dose activity, negative = inhibition, most hits filed as inhibitors; hit rate 0.71% among 290,000; AID 2451; further: potency means the concentration at half of the fitted maximal effect; on the % scale 0 is the no-effect control and ±100 the full control effect; nearly all actives have a fitted effect of over 55% in size
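40 nM FBPA preincubated 10 min at RT with compound (up to 57.5 uM final), then substrate plus GAPDH/TPI/NAD/arsenate coupling and diaphorase/resazurin added. Fluorescence read after 20 min at RT, 525/598 nm.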
An asterisk follows results filed as active; i = inactive; ? = inconclusive; · = no result shown; + = active, no number; [ ] = remark or other dose. Unless noted, the call rests on the fitted dose curve; in most records, active means well fitted curve in the direction sought with a large enough effect; inconclusive means small, poorly fitted or top-dose-only effect, or another doubt; inactive means no such curve, though single readings can be large; an effect the other way counts as inactive or inconclusive.

SMILES	LmPK inh	CHX counter	Shiga toxin inh	TbPYK inhibitor	RE007 growth inh	Giardia FBPA inh
c1ccc(NCc2nc3ccccc3n2CCOc2ccccc2)cc1	4%	16*	+	-5%	-24%	4%
CC(=O)Nc1ccc(C(=O)NC2CCSc3ccccc32)cc1 (centres undefined)	-5%	14*	13	-4%	2%	-5%
COc1ccc(Nc2nc(N)c3ccccc3n2)c(OC)c1	-2%	34*	45*	1%	-17%	?
COc1ccc(/C(N)=N/OC(=O)C2CCCCC2)cc1	-4%	43*	136*	-8%	-3%	·
CCn1cc(C2=NC(CC(C)C)CO2)c2ccccc21 (centres undefined)	-2%	22*	51	5%	-8%	-4%
COC(=O)[C@@H](NC(=O)O[C@H]1C(=O)c2ccc(OC)cc2O[C@@H]1c1ccc2c(c1)OCO2)C(C)C	1%	23*	0	·	·	0%
N#Cc1cnc(SCCc2ccccc2)nc1N	-9%	24*	39*	-8%	-22%	-7%
COc1ccc2c(CC(=O)OCC(=O)N3CCc4ccccc43)coc2c1	3%	8	33	-21%	-12%	-1%
COc1cccc(C(=O)CSc2nccn2C)c1	-8%	31*	97*	-13%	-9%	?
Cc1cc(C)nc(CCNC(=O)c2cc(COc3c(F)cccc3F)on2)n1	-8%	1	-6	0%	2%	-2%
COc1ccc(C(=O)Nc2nc(-c3cccs3)c(NC(C)=O)s2)cc1	0%	-2	38	-4%	-10%	2%
CC(C)NC(=O)c1ccc(COc2ccc(C(C)(C)C)cc2)o1	-2%	95*	160*	2%	-18%	-21%
CN(Cc1cccnc1)Cc1cn(C)nc1-c1cccc(Cl)c1	6%	0	-13	6%	-14%	2%
CC(=O)Cc1nnn(-c2cc(C)on2)n1	-2%	6	14	·	·	2%
CCN1CCN(c2nc(C)nc3c2sc(=S)n3C)CC1	-4%	-3	-7	?	-5%	18µM*
Oc1ccc2c3c1O[C@H]1[C@@H](O)C=CC4[C@@H](C2)NCC[C@@]341 (some centres undefined)	·	·	·	-2%	·	·
COc1ccc(OC)c(NC(=O)C2Cc3ccccc3CN2S(=O)(=O)c2ccc(F)cc2)c1 (centres undefined)	·	·	·	0%	·	·
CC1(c2cnc(Nc3ccccc3)s2)CCC(=O)O1 (centres undefined)	2%	34*	64*	5%	11%	5%
COC(OC)c1ccnc(-c2ccc(OC(=O)c3ccccc3)cc2)n1	8%	27	43	4%	0%	0%
COc1cc(CNCc2cccs2)ccc1OCc1ccccc1	1%	26*	7	0%	-2%	-3%
CC(C)(C)S(=O)(=O)c1cnc(-c2ccccn2)nc1N	0%	8	25	0%	17%	?
Cc1cc(C(=O)NNC(=S)Nc2cccc(C(F)(F)F)c2)nn1C	-2%	18*	33	-23%	-1%	·
Cc1cccnc1NC(=S)NC(=O)/C=C/c1ccccc1	-1%	31*	78*	-3%	-4%	?
Cc1ccc(NC(=O)CN2C(=O)C(c3ccc(F)cc3)=NC23CCCCC3)c(C)c1	·	·	·	5%	·	·
Cc1ccc(-c2noc(CCCc3ccccc3)n2)cc1	-1%	31*	62*	-1%	-16%	-1%
SMILES	LmPK inh	CHX counter	Shiga toxin inh	TbPYK inhibitor	RE007 growth inh	Giardia FBPA inh
COC(=O)C1=C[C@@H](C(=O)OC)C2C3=C(C(=O)[C@]2(CC(C)C)NC(=O)c2ccccc2)[C@H](C)n2c(=O)n(-c4ccccc4)c(=O)n2[C@@H]3C1 (some centres undefined)	·	-3	-8	·	·	-2%
CCCOCc1ccc(O)c2ncccc12	2%	1	17	3%	40µM*	?
COc1ccc(C)cc1NC(=O)C(=O)NCC(c1cccnc1)N1CCc2ccccc21 (centres undefined)	·	·	·	-1%	·	·
CS(=O)(=O)N1CCN(c2cnn(-c3ccccc3)c(=O)c2Cl)CC1	0%	-5	3	-1%	2%	4%
COC(OC)c1ccnc(-c2ccc(OC(C)=O)cc2)n1	0%	22*	50	-5%	13%	0%
CSC(=S)N/N=C(\C)c1ccccc1	-2%	28*	50*	-8%	-2%	21%
CCOC(=O)c1ccc(NC(=O)Nc2ccccn2)cc1	-8%	24*	61*	6%	-4%	-2%
COc1ccc(/C=C2/NC(=O)CNC2=O)cc1	8%	5	42	-4%	1%	-8%
CCSc1ncc(Cl)c(C(=O)Nc2nc3ccc(S(C)(=O)=O)cc3s2)n1	·	·	·	2%	·	·
COc1cccc(C(=O)NCC(=O)N2CCC(C)CC2)c1	-4%	25*	35	-1%	1%	10%
O=C1CCCCC2CCCCN12 (centres undefined)	·	9	i	·	·	-21%[136 µM]
C/C(NC(=O)c1ccccc1)=C1/C(=O)CC2C1C2(C)C (centres undefined)	-2%	43*	119*	-9%	-20%	8%
O=C(COc1ccc(Cl)cc1Br)Nc1ccncc1	2%	58*	47*	-6%	-28%	-6%
COc1ccc(CNS(=O)(=O)c2ccc(F)c(C(=O)Nc3c(C)cc(C)cc3C)c2)cc1	·	·	·	1%	·	·
Cc1cc(C)c2sc(N)nc2c1	-2%	-4	8	1%	-15%	-3%
O=C(OCc1nnc(-c2ccccc2)o1)c1ccco1	-18%	17	12	1%	4%	-1%
COc1ccc2c(c1)CC/C(=C\C=C\c1ccccc1)C2=O	3%	25*	44*	-5%	-13%	?
O=C(N/N=C/c1ccccc1F)c1ccccc1OCc1ccccc1	4%	20*	75*	-3%	-7%	-1%
CCCCCCNc1c([N+](=O)[O-])c(=O)sc2ccccc12	-6%	12	-2	-3%	1%	8%
COc1ccc(OCc2cc(C(=O)N(C)Cc3cc(C)no3)no2)c(Cl)c1	9%	72*	99*	1%	7%	-1%
CCOC(=O)C1(Cc2cccc(Cl)c2)CCCN(C(=O)CN2C(=O)CSC2=O)C1 (centres undefined)	-1%	36*	46*	1%	-3%	-7%
C[C@H](NC(=O)NCc1cccs1)C(=O)O	1%	-2	1	5%	19%	3%
O=C(N/N=C/c1cccnc1)c1ccccc1Cl	-6%	17*	61*	-2%	-5%	7%
